# Source: PubChem BioAssay (EPA / NIEHS)
# Records with an inconclusive call do not appear. Calls of active or inactive are those of the source. The calls were made as follows: active = hit-call score of the fitted dose curve at least 0.9, where 1 is the maximum; inconclusive = response in the unintended direction; inactive = score below 0.9.
# Tests used:
# [1] = test system: frog Estrogen Receptor (ESR1), gene 398734; test: ATG_frER1_XSP1: Attagene TRANS-FACTORIAL Multi-Species (XSP1) HepG2 Assay for frog Estrogen Receptor (ESR1) (AID 2283777)
# In short: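 HepG2 cells transiently transfected with GAL4-UAS reporter units and frog ER–Gal4 chimera were dosed for 24 h with 3 nM 6-alpha-fluorotestosterone present. Reporter mRNA was measured by RT-PCR and capillary electrophoresis; gain of signal fitted versus DMSO.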
# [2] = test system: zebrafish Estrogen Receptor (ESR2A), gene 317734; test: ATG_zfER2a_XSP1: Attagene TRANS-FACTORIAL Multi-Species (XSP1) HepG2 Assay for zebrafish Estrogen Receptor (ESR2A) (AID 2283778)
# Protocol: (§1) ATG_XSP1_multi-species_TRANS is a cell-based, multiplexed assay created by modifying the existing Attagene TRANS-FACTORIAL system to include a panel of nuclear receptors from some or all the following species: human (Homo sapiens), mouse (Mus musculus), frog (Xenopus laevis), zebrafish (Danio rerio), chicken (Gallus gallus), and turtle (Chrysemys picta). The […] format uses HepG2, a human liver cell line, with measurements taken at 24 hours after chemical dosing in a 24-well plate. Xsp1 included 3 nM 6-alpha-fluorotestosterone to partially stimulate the androgen receptor.ATG_zfER2a_XSP1 is one of 29 assay components measured or calculated from the ATG_XSP1_multi-species_TRANS assay. It is designed to make measurements of mRNA induction, a form of inducible reporter, as detected with fluorescence intensity signals by Reverse transcription polymerase chain reaction (RT-PCR) and Capillary electrophoresis technology.The assay endpoint ATG_zfER2a_XSP1 was analyzed in the positive analysis fitting direction relative to DMSO as the negative control and baseline of activity. […] Furthermore, this assay endpoint can be referred to as a primary readout, because this assay has produced multiple assay endpoints where this one serves a reporter gene function. […]
# [3] = target: chicken Estrogen Receptor (ESR1), ESR1 (gene 396099) (UniProt P06212); test: ATG_chERa_XSP1: Attagene TRANS-FACTORIAL Multi-Species (XSP1) HepG2 Assay for chicken Estrogen Receptor (ESR1) (AID 2283779)
# In short: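 Trans-activation of an exogenous chicken ERα–Gal4 chimera read as reporter transcript (RT-PCR, fluorescent labeling, capillary electrophoresis) after 24 h compound exposure of transfected HepG2; medium held 3 nM 6-alpha-fluorotestosterone. Positive-direction fit against DMSO.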
# [4] = test system: turtle Estrogen Receptor (ESR1), gene 101933533; test: ATG_trERa_XSP1: Attagene TRANS-FACTORIAL Multi-Species (XSP1) HepG2 Assay for turtle Estrogen Receptor (ESR1) (AID 2283781)
# In short: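 Transactivation measured 24 h post-dose as reporter mRNA (RT-PCR, fluorescent capillary electrophoresis) from an NR-Gal4 turtle ER construct in HepG2. Medium included 3 nM 6-alpha-fluorotestosterone; increase over DMSO fitted.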
# [5] = test system: turtle Androgen Receptor (AR), gene 101947425; test: ATG_trAR_XSP1: Attagene TRANS-FACTORIAL Multi-Species (XSP1) HepG2 Assay for turtle Androgen Receptor (AR) (AID 2283786)
# Protocol: as §1, with “receptor.ATG_trAR_XSP1” for “receptor.ATG_zfER2a_XSP1”, “ATG_trAR_XSP1” for “ATG_zfER2a_XSP1”
# [6] = target: Estrogen receptor beta (Homo sapiens) (UniProt Q92731); test: ATG_hERb_XSP1: Attagene TRANS-FACTORIAL Multi-Species (XSP1) HepG2 Assay for human Estrogen Receptor (ESR2) (AID 2283788)
# Protocol: as §1, with “receptor.ATG_hERb_XSP1” for “receptor.ATG_zfER2a_XSP1”, “ATG_hERb_XSP1” for “ATG_zfER2a_XSP1”
# [7] = ACEA_ER_AUC_viability: ACEA Biosciences xCELLigence Real-Time Cell Analysis on Estrogen Receptor Agonism for Viability (AID 2283782);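 also: hit means loss of impedance signal meaning reduced cell growth or viability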
# In short: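 Viability endpoint: reduced impedance area under the curve relative to DMSO, recorded by real-time electrode sensing over ~80 h of continuous exposure. Duplicate plates of T47D in hormone-depleted medium; eight concentrations, 1:4 dilutions, 100 uM maximum.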
# [8] = target: AR (gene 367) (UniProt P10275); test: ACEA_AR_antagonist_80hr: ACEA Biosciences xCELLigence Real-Time Cell Analysis on Androgen Receptor Antagonism for Proliferation (AID 2283787);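 also: hits lower the impedance growth signal relative to DMSO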
# In short: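 Impedance-based real-time growth of 22Rv1 prostate cells, read 80 h after dosing. Eight concentrations, 1:4 series, top 100 uM final (0.5% DMSO), n = 2; signal decrease scored against DMSO.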
# [9] = target: AR (gene 367) (UniProt P10275); test: ACEA_AR_agonist_80hr: ACEA Biosciences xCELLigence Real-Time Cell Analysis on Androgen Receptor Agonism for Proliferation (AID 2283783);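 also: hits increase impedance growth signal above DMSO baseline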
# Protocol: ACEA_AR_agonist is a cell-based, single-readout assay that uses 22Rv1, a human prostate cancer cell line, with measurements taken at 80 hours after chemical dosing in a 384-well plate, although TO5 and TO6 (mc0.srcf) used a 96-well plate. Differences in plate size can be ignored given data normalization.ACEA_AR_agonist_80hr is one of two assay component(s) measured or calculated from the ACEA_AR assay. It is designed to make measurements of real-time cell-growth kinetics, a form of growth reporter, as detected with electrical impedance signals by Real-Time Cell Electrode Sensor (RT-CES) technology.Data from the assay component ACEA_AR_agonist_80hr was analyzed in the positive analysis fitting direction relative to DMSO as the negative control and baseline of activity. Using a type of growth reporter, measures of the cells for gain-of-signal activity can be used to understand the signaling at the pathway-level as they relate to the geneAR Furthermore, this assay endpoint can be referred to as a primary readout, because this assay has produced multiple assay endpoints where this one serves a signaling function. To generalize the intended target to other relatable targets, this assay endpoint is annotated to the nuclear receptor intended target family, where the subfamily is steroidal.
# The xCELLigence system Multi-E-Plate stations were used to measure the time-dependent response to chemicals. Each compound was tested in an eight-point, 1:4 serial dilution series starting at a maximum final concentration of 100 uM. A maximum starting concentration of 0.5% DMSO was present in the 100 uM chemical samples and was diluted along with the test article dilution series. The screen was performed in biological duplicate using two separate, 96-well, E-Plates 96 for each dilution series (n = 2). Positive controls (MG132 and testosterone) and a negative control (assay media) were tested in quadruplicate on each testing plate. […] Reference compounds were tested with 8 concentrations with 1:5 serial dilutions. All screening was carried out by ACEA Biosciences, Inc. (San Diego, CA). 22Rv1 cells purchased from ATCC were maintained in media supplemented with 10% fetal bovine serum (FBS). Before screening, 22Rv1 cells were preconditioned in assay medium. Cells were then detached and seeded in E-Plates 96 in assay medium. After overnight monitoring of growth once every hour, compounds were added to […] cells and remained in the medium until the end of the experiment. Cellular responses were then recorded once every 5 min for the first 5 h, and once every hour for an additional 100 h.
# [10] = STM_H9_NormalizedViability: Cytotoxicity Assessment at 120 hours in the Stemina devTOX quickPredict H9 human embryonic stem cell (hESC)-based Assay (AID 2283784)
# In short: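 CellTiter-Fluor RFU, background-subtracted, expressed relative to 0.1% DMSO neutral control by plate. Pluripotent H9 cells; treatment with daily re-dosing. Plates carried 1uM methotrexate (positive) and 5 nM methotrexate (negative) references.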
# Sequence of AR (gene 367) (P10275 whole entry, looked up): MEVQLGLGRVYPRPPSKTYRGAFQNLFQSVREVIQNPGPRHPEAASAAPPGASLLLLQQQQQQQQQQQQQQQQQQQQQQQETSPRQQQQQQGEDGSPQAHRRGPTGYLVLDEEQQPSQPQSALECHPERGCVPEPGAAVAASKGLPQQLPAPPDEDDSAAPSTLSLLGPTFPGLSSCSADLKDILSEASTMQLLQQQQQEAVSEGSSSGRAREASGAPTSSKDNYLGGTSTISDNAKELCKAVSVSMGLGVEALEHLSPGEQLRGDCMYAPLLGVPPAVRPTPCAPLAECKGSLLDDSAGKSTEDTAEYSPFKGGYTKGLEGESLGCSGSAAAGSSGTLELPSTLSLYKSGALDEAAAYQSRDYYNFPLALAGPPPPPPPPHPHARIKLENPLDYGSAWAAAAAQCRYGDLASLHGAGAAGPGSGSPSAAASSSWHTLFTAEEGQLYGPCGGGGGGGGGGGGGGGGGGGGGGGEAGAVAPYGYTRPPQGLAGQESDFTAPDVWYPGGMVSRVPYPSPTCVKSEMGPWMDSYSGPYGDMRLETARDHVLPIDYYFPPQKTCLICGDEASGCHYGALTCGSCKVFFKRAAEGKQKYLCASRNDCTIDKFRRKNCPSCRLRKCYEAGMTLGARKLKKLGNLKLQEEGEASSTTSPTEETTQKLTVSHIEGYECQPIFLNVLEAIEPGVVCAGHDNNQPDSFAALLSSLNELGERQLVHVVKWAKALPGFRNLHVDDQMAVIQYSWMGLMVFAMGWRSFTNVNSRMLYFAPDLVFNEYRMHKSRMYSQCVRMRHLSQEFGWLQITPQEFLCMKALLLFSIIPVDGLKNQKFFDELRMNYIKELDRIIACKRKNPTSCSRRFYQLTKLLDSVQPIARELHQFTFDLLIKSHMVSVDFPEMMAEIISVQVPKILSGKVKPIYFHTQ
# Sequence of Estrogen receptor beta (Homo sapiens) (Q92731 whole entry, looked up): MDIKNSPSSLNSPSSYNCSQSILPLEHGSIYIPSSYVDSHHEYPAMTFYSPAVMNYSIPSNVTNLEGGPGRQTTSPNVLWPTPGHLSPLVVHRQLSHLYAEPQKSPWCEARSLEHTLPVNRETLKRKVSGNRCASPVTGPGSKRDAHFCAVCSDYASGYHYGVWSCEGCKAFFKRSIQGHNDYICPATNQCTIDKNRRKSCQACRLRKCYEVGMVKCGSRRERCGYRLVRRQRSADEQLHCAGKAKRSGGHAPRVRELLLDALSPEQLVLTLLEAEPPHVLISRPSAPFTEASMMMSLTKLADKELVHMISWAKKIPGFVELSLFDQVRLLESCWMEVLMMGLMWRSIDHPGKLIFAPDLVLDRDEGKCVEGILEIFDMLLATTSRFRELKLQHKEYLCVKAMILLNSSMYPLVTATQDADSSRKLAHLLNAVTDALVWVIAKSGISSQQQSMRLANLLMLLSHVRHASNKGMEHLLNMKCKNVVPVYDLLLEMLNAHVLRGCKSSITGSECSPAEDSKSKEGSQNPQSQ
# Sequence of chicken Estrogen Receptor (ESR1), ESR1 (gene 396099) (P06212 whole entry, looked up, the tested form may be a part): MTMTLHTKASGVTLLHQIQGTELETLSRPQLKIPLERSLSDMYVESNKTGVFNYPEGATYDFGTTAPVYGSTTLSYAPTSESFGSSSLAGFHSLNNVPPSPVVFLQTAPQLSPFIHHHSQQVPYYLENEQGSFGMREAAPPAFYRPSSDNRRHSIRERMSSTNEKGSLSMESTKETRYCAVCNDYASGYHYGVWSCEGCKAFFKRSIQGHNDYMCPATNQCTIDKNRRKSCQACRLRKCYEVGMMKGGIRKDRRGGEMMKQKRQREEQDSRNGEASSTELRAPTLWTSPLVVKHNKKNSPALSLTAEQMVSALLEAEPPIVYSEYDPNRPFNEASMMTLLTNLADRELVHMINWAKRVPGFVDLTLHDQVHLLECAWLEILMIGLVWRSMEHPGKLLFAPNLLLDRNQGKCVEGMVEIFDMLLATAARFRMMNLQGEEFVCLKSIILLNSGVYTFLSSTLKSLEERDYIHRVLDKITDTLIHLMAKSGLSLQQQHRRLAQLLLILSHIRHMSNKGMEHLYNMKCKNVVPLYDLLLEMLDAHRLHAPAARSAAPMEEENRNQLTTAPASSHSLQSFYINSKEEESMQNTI
compound,measurement,setting,value
CCCCC(CC)COC(=O)c1ccc(O)cc1 (stereo unspecified),AC50,[1],1.91 µM (active)
same,AC50,[2],1.41 µM (active)
same,AC50,[3],2.3 µM (active)
same,AC50,[4],3.59 µM (active)
same,outcome,[5],inactive
same,outcome,[6],inactive
CCCCCCCCCCCCCC(=O)OCC(O)CO (stereo unspecified),AC50,[7],81.6 µM (active)
same,outcome,[8],inactive
Cc1cc(=O)oc2cc(N(C)C)ccc12,outcome,[7],inactive
Cc1ccc(S(=O)(=O)Oc2ccc(N=Nc3ccc(-c4ccc(N=Nc5c(O)ccc6cc(S(=O)(=O)O)cc(S(=O)(=O)O)c56)c(C)c4)cc3C)cc2)cc1,outcome,[7],inactive
same,AC50,[8],5.11 µM (active)
CCCCC1CCC(O)CC1 (stereo unspecified),outcome,[7],inactive
same,outcome,[8],inactive
CC=CC=CCOC(=O)C(C)C,AC50,[7],76.8 µM (active)
CCOC(=O)[C@@H](C)Oc1ccc(Oc2nc3ccc(Cl)cc3o2)cc1,AC50,[8],3.55 µM (active)
CC(=O)O[C@@H]1CC2CCC1(C)C2(C)C (stereo partly specified),outcome,[8],inactive
CCC1CCCCC1,AC50,[7],75.8 µM (active)
CCc1ccc(O)c(OC)c1,outcome,[7],inactive
CC(=O)O[C@H]1C[C@@H]2CC[C@@]1(C)C2(C)C,outcome,[7],inactive
same,outcome,[9],inactive
same,outcome,[8],inactive
CC(C=O)Cc1ccc(C(C)(C)C)cc1 (stereo unspecified),outcome,[8],inactive
CCc1ccc(O)cc1,outcome,[7],inactive
same,outcome,[8],inactive
Nc1ccc(N)c2c1C(=O)c1ccccc1C2=O,outcome,[7],inactive
same,AC50,[8],16.6 µM (active)
C[C@H]1O[C@@H](O[C@H]2[C@@H](O)C[C@H](O[C@H]3[C@@H](O)C[C@H](O[C@H]4CC[C@@]5(C)[C@H](CC[C@@H]6[C@@H]5C[C@@H](O)[C@]5(C)[C@@H](C7=CC(=O)OC7)CC[C@]65O)C4)O[C@@H]3C)O[C@@H]2C)C[C@H](O)[C@@H]1O,AC50,[7],0.0803 µM (active)
same,outcome,[9],inactive
same,AC50,[8],0.00928 µM (active)
CCCCCCCCC=CCCCCCCCC1=NCCN1CCO,AC50,[7],10.9 µM (active)
same,outcome,[9],inactive
same,outcome,[8],inactive
CCCCCCCCSCCO,outcome,[9],inactive
same,outcome,[8],inactive
CCCCCCC(O)CCCCCCCCCCC(=O)O (stereo unspecified),outcome,[7],inactive
NCc1ccco1,outcome,[7],inactive
CC(C)CCCCCCc1ccc(OCCOCCO)cc1,outcome,[9],inactive
same,outcome,[8],inactive
CCN(CC)C(=O)N(CC)CC,outcome,[7],inactive
BrCc1cccc(Oc2ccccc2)c1,outcome,[7],inactive
same,outcome,[8],inactive
O=[N+]([O-])c1ccc(O)cc1C(F)(F)F,AC50,[7],86.6 µM (active)
C=Cc1ccncc1,AC50,[7],37.3 µM (active)
CCN(CCC#N)c1ccc(N=Nc2ccc([N+](=O)[O-])cc2)cc1,outcome,[7],inactive
ClC(c1ccccc1)(c1ccccc1)c1ccccc1,AC50,[7],82.6 µM (active)
CS(=O)(=O)OCCCCOS(C)(=O)=O,AC50,[10],23.6 µM (active)
CCCC(=O)c1ccccc1,outcome,[7],inactive
C=C(C)[C@H]1CC=C(C)C(=O)C1,outcome,[7],inactive
O=C(O)c1ccc(O)cc1,outcome,[7],inactive
CCc1cc(Cc2cc(CC)cc(C(C)(C)C)c2O)c(O)c(C(C)(C)C)c1,AC50,[8],24.1 µM (active)
C=C(C)C(=O)OCC(CC)(COC(=O)C(=C)C)COC(=O)C(=C)C,outcome,[7],inactive
OCc1cccc(Oc2ccccc2)c1,outcome,[9],inactive
CC1C2CC(CC2C2CCCC(O)C2)C1(C)C (stereo unspecified),AC50,[7],84.8 µM (active)
O=C(CS)OCCOC(=O)CS,AC50,[7],82.2 µM (active)
CN1CCOCC1,outcome,[7],inactive
CC(C)(N=C=O)c1cccc(C(C)(C)N=C=O)c1,AC50,[7],33.1 µM (active)
CC1CCC(C(C)C)C(O)C1 (stereo unspecified),outcome,[7],inactive
same,outcome,[9],inactive
same,outcome,[8],inactive
COC(=O)c1ccc(C)cc1C1=NC(C)(C(C)C)C(=O)N1 (stereo unspecified) (tested in a mixture with another compound),outcome,[7],inactive
CCCC[P+](CCCC)(CCCC)CCCC,AC50,[7],91.7 µM (active)
